Results reported in PubChem BioAssay (NCI).
This is part of a sample that, as a whole, favours compounds with a hit. Of some 83,000 tested, about 20% had one in any assay.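 Results are percent growth after 48 hours of single-concentration exposure. 100 means growth as in untreated cells, lower positive values show inhibition; negative values down to -100 show cell death.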 Active and inactive are the calls of the source. The calls were made as follows: active = growth percent below 10; inactive = the rest.

Tests used:
Experiment in all cases: NCI-60 one-dose screen, 48 h (100 = growth as untreated, 0 = no growth, -100 = all killed)
Details in all cases: 10 µM unless noted
NCI-H23 lung = tested on: NCI-H23 lung
NCI-H226 lung = tested on: NCI-H226 lung
HOP-62 NSCLC = tested on: HOP-62 NSCLC
NCI-H460 lung = tested on: NCI-H460 lung
HOP-92 NSCLC = tested on: HOP-92 NSCLC
NCI-H522 lung = tested on: NCI-H522 lung
A549/ATCC NSCLC = tested on: A549/ATCC NSCLC
786-0 renal = tested on: 786-0 renal
COLO 205 colon = tested on: COLO 205 colon

Measured: growth

COc1cc2nc(-c3ccc(Cl)cc3)cc(OCCCN3CCCCC3)c2cc1OC
active: NCI-H226 lung -9.93%
inactive: NCI-H23 lung 64.7% | HOP-62 NSCLC 54.7% | NCI-H460 lung 25.6% | HOP-92 NSCLC 34.2% | NCI-H522 lung 34% | A549/ATCC NSCLC 36% | 786-0 renal 72.5% | COLO 205 colon 16.1%

COc1cc(/C=N/O)nc(-c2ccccn2)c1
inactive: NCI-H23 lung 19.9% | NCI-H226 lung 11.7% | HOP-62 NSCLC 23.9% | HOP-92 NSCLC 54.4% | A549/ATCC NSCLC 14.8% | 786-0 renal 17.5% | COLO 205 colon 10.7%
active: NCI-H460 lung 5.13% | NCI-H522 lung 7.77%

Cc1cc(Cl)nc(N(CCNc2ccnc3cc(Cl)ccc23)Cc2ccccn2)n1
inactive: NCI-H23 lung 56.2% | NCI-H226 lung 79.5% | HOP-62 NSCLC 72.5% | NCI-H460 lung 50.9% | HOP-92 NSCLC 38% | NCI-H522 lung 54.1% | A549/ATCC NSCLC 63.3% | 786-0 renal 38.7% | COLO 205 colon 57.5%

O=C(N/N=C/c1cc2ccccc2n2nnnc12)Nc1ccccc1
inactive: NCI-H23 lung 100% | NCI-H226 lung 103% | HOP-62 NSCLC 100% | NCI-H460 lung 105% | HOP-92 NSCLC 105% | NCI-H522 lung 93.6% | A549/ATCC NSCLC 97.7% | 786-0 renal 91.5% | COLO 205 colon 108%

Cc1ccc(C(=O)/C(=C/c2ccc([N+](=O)[O-])cc2)SCc2ccc(Cl)cc2)cc1
inactive: NCI-H23 lung 61.8% | NCI-H226 lung 76.3% | HOP-62 NSCLC 100% | NCI-H460 lung 74.6% | HOP-92 NSCLC 92% | NCI-H522 lung 63.1% | A549/ATCC NSCLC 67.9% | 786-0 renal 52.1% | COLO 205 colon 82.7%

COc1cc2c(=O)n(CCN(C)C)c3c4cc5c(cc4ccc3c2cc1OC)OCO5
active: NCI-H23 lung -20.7% | NCI-H226 lung -97.6% | HOP-62 NSCLC -5.77% | NCI-H460 lung -31.6% | HOP-92 NSCLC -9.74% | NCI-H522 lung -37.9% | A549/ATCC NSCLC -84.9% | 786-0 renal -58.7% | COLO 205 colon -56.3%

Oc1ccc(OCCOc2ccc(O)cc2)cc1
inactive: NCI-H23 lung 57.2% | NCI-H226 lung 92% | HOP-62 NSCLC 87.6% | NCI-H460 lung 48.5% | HOP-92 NSCLC 94.2% | NCI-H522 lung 30.9% | A549/ATCC NSCLC 35% | 786-0 renal 28.3% | COLO 205 colon 108%

N=C(N)c1ccc(OCCCCCCCCCCOc2ccc(C(=N)N)cc2)cc1
active: NCI-H23 lung -69.5% | NCI-H226 lung -71.7% | HOP-62 NSCLC -76.6% | HOP-92 NSCLC -86.1% | NCI-H522 lung -75.8% | A549/ATCC NSCLC -85.4% | 786-0 renal -89.8% | COLO 205 colon -61.6%

O=C1c2cccc3c(-c4ccc5c(c4)ncn5C4CCCCC4)ccc(c23)C(=O)N1c1nc2ccccc2s1
inactive: NCI-H23 lung 86.4% | NCI-H226 lung 84.1% | HOP-62 NSCLC 82% | NCI-H460 lung 94.8% | HOP-92 NSCLC 76% | NCI-H522 lung 78.2% | A549/ATCC NSCLC 100% | 786-0 renal 93% | COLO 205 colon 89.8%

CCOc1ccc(/C=N/Nc2cc(C)nc3ccc(Br)cc23)cc1
inactive: NCI-H23 lung 82.2% | NCI-H226 lung 92.7% | HOP-62 NSCLC 96.5% | NCI-H460 lung 87.2% | HOP-92 NSCLC 57.5% | NCI-H522 lung 97.7% | A549/ATCC NSCLC 82% | 786-0 renal 96.1% | COLO 205 colon 96.2%

COc1cccc2c1c1nc3cc(C)c(C)cc3nc1n2CCN(C)C
inactive: NCI-H23 lung 18.4% | HOP-62 NSCLC 24.9% | HOP-92 NSCLC 36.1% | A549/ATCC NSCLC 10.6% | 786-0 renal 36%
active: NCI-H226 lung -6.81% | NCI-H460 lung 7.95% | NCI-H522 lung -4.98% | COLO 205 colon 9.54%

O=C1Nc2cc(-c3cccc(O)c3)ccc2/C1=C/c1ccc[nH]1
inactive: NCI-H226 lung 73.9% | HOP-62 NSCLC 14% | HOP-92 NSCLC 30.9% | A549/ATCC NSCLC 17.7% | 786-0 renal 15% | COLO 205 colon 83.7%
active: NCI-H23 lung 4.68% | NCI-H460 lung 4.52% | NCI-H522 lung 3.76%

COc1ccc(C(=O)c2cc(C)c(OC)c(C)c2)c(OC)c1N(C(=O)CCl)C(=O)CCl
inactive: NCI-H23 lung 20.8% | A549/ATCC NSCLC 13.4% | 786-0 renal 13.2%
active: NCI-H226 lung 7.88% | HOP-62 NSCLC 9.36% | NCI-H460 lung 1.32% | HOP-92 NSCLC 7.45% | NCI-H522 lung 6.33% | COLO 205 colon -39.4%

O=C(/C(=C\c1ccc([N+](=O)[O-])cc1)S(=O)Cc1ccc(Cl)cc1)c1ccc(Cl)cc1 (centres undefined)
inactive: NCI-H23 lung 84.5% | NCI-H226 lung 92.9% | HOP-62 NSCLC 96.1% | NCI-H460 lung 76.3% | HOP-92 NSCLC 83.6% | NCI-H522 lung 37.5% | A549/ATCC NSCLC 93.8% | 786-0 renal 32.1% | COLO 205 colon 74.7%

C=C1C(=O)O[C@H]2[C@H]1CC/C(C(=O)NCCCCCNC(=O)/C1=C/CC[C@@]3(C)O[C@H]3[C@H]3OC(=O)C(=C)[C@@H]3CC1)=C\CC[C@@]1(C)O[C@@H]21
inactive: NCI-H23 lung 97.6% | NCI-H226 lung 103% | HOP-62 NSCLC 98.8% | NCI-H460 lung 109% | HOP-92 NSCLC 105% | NCI-H522 lung 89.3% | A549/ATCC NSCLC 95.3% | 786-0 renal 101% | COLO 205 colon 102%
